In PubChem BioAssay (EPA / NIEHS) one finds AC50 and outcome data, which are given here for twelve compounds.

Records with an inconclusive call do not appear. The source made the active and inactive calls. The calls were made as follows, unless noted: active = hit-call score of the fitted dose curve at least 0.9, where 1 is the maximum; inconclusive = response in the unintended direction; inactive = score below 0.9.

The nature of experiment [1]: BSK_3C_Proliferation: Cell Proliferation Assessment in the BioMAP Diversity Plus: 3C Assay (AID 2283006; active = hit-call score of the fitted dose curve at least 0.9, where 1 is the maximum; inactive = score below 0.9;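 as to AC50: potency may reflect either rise or fall in cell number versus DMSO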). The note with it: primary human endothelial cells (HUVEC). The procedure, abridged:
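Proliferation of human vascular endothelial primary cells after 48 h dosing, quantified as SRB-stained protein at 560 nm relative to DMSO.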

The target of experiment [2] is Peroxisome proliferator-activated receptor gamma (Homo sapiens) (UniProt P37231). Kind of experiment: ATG_PPARg_TRANS: Attagene TRANS-FACTORIAL HepG2 Assay for human Peroxisome Proliferator-activated Receptor-gamma (PPARg) (AID 2283007). In a few lines:
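HepG2 cells transiently transfected with multiplexed GAL4-UAS reporter units and exogenous chimeric NR-Gal4 proteins; reporter mRNA quantified after 24 h compound exposure by RT-PCR, fluorescent labelling, HpaI digestion and capillary electrophoresis; gain-of-signal fitted versus DMSO baseline.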

Experiment [3] deals with Nuclear receptor subfamily 1 group I member 2 (Homo sapiens) (UniProt O75469). Kind of experiment: ATG_PXR_TRANS: Attagene TRANS-FACTORIAL HepG2 Assay for human Pregnane X Receptor (PXR) (AID 2283008). The procedure, abridged: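 Read-out is fluorescence of labelled reporter cDNA fragments separated by capillary electrophoresis after RT-PCR and HpaI digestion. Source: HepG2 cells carrying PXR-GAL4/UAS reporter constructs, treated 24 h; activity fitted upward relative to DMSO.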
Chain of Nuclear receptor subfamily 1 group I member 2 (Homo sapiens) (O75469 whole entry, looked up, the tested form may be a part): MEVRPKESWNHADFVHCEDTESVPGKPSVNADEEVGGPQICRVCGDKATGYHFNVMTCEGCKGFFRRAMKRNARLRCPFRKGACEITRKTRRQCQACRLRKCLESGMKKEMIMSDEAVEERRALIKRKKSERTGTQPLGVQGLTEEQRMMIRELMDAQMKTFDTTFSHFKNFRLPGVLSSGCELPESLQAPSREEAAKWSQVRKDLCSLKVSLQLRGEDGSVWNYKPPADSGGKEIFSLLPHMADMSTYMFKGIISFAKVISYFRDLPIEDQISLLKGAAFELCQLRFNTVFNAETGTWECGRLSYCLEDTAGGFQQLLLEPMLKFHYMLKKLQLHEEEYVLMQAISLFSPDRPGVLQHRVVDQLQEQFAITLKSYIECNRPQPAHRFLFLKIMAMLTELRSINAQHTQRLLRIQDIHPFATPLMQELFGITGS

For experiment [4], the target named is human Thyroid Receptor alpha (THRa1), THRA (gene 7067) (UniProt P10827). In words: ATG_THRa1_TRANS: Attagene TRANS-FACTORIAL HepG2 Assay for human Thyroid Receptor alpha (THRa1) (AID 2283014). The procedure, abridged:
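Reporter transcript induction, read by capillary electrophoresis of 6-FAM-labelled RT-PCR products, reflects activity of a transfected THRa1-Gal4 fusion in HepG2 liver cells. Cells were dosed for 24 h; activity was fitted in the positive direction against DMSO.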

Read-out in experiment [5]: E-selectin (Homo sapiens) (UniProt P16581)
In words: BSK_3C_Eselectin: BioMAP Diversity Plus: 3C Assay for Eselectin Biomarker Activity (AID 2283015; active = hit-call score of the fitted dose curve at least 0.9, where 1 is the maximum; inactive = score below 0.9;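 as to outcome: cell surface E-selectin protein quantified by ELISA 24 h after dosing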). The note with it: primary human endothelial cells (HUVEC); actives raise or lower the signal. In a few lines:
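ELISA read-out of E-selectin on endothelial monolayers after 24 h chemical treatment. Human umbilical vein primary cells served as the system, with DMSO defining baseline activity for bidirectional fitting.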

Read-out in experiment [6]: Interleukin-1 alpha (IL1a), IL1A (gene 3552)
In words: BSK_BE3C_IL1a: BioMAP Diversity Plus: BE3C Assay for Interleukin-1 alpha (IL1a) Biomarker Activity (AID 2283016; active = hit-call score of the fitted dose curve at least 0.9, where 1 is the maximum; inactive = score below 0.9). The settings on record: primary human bronchial epithelial cells; actives raise or lower the signal. In a few lines:
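Cultures of primary human bronchial epithelial cells receive test chemical. After 24 h, IL-1a is quantified by ELISA, while parallel wells are fixed in TCA and SRB-stained for total protein. Changes in either direction are fitted relative to DMSO.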

Read-out in experiment [7]: Monocyte Chemoattractant Protein-1 (MCP1), CCL2 (gene 6347)
Kind of experiment: BSK_4H_MCP1: BioMAP Diversity Plus: 4H Assay for Monocyte Chemoattractant Protein-1 (MCP1) Biomarker Activity (AID 2283018; active = hit-call score of the fitted dose curve at least 0.9, where 1 is the maximum; inactive = score below 0.9). The note with it: primary human endothelial cells (HUVEC); actives raise or lower the signal. In a few lines:
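Readout: MCP-1 ELISA on compound-treated HUVEC, sampled 24 h post-dosing. Baseline and negative control DMSO; bidirectional fit. Overt toxicity checked alongside by sulforhodamine B protein staining at time of biomarker measurement.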

Read-out in experiment [8]: Human Leukocyte Antigen - DR isotype (HLADR), HLA-DRA (gene 3122)
Kind of experiment: BSK_3C_HLADR: BioMAP Diversity Plus: 3C Assay for Human Leukocyte Antigen - DR isotype (HLADR) Biomarker Activity (AID 2283019; active = hit-call score of the fitted dose curve at least 0.9, where 1 is the maximum; inactive = score below 0.9;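 as to outcome: ELISA of cell-surface HLA-DR on HUVEC 24 h after dosing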). The settings on record: primary human endothelial cells (HUVEC); actives raise or lower the signal. In a few lines:
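ELISA readout of surface HLA-DR on human umbilical vein endothelium, taken 24 h after chemical treatment. Gain- and loss-of-signal were both fitted relative to DMSO.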

Experiment [9] deals with human Vitamin D Receptor (VDR), VDR (gene 7421) (UniProt P11473). Kind of experiment: ATG_VDR_TRANS: Attagene TRANS-FACTORIAL HepG2 Assay for human Vitamin D Receptor (VDR) (AID 2283022). The procedure, abridged: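 Steps: transfect HepG2 with GAL4-UAS-driven reporter constructs; dose compounds 24 h; isolate RNA, reverse-transcribe, PCR-amplify with 6-FAM-labelled primer extension and HpaI digestion; quantify fragments by capillary electrophoresis relative to DMSO.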
Chain of human Vitamin D Receptor (VDR), VDR (gene 7421) (P11473 whole entry, looked up, the tested form may be a part): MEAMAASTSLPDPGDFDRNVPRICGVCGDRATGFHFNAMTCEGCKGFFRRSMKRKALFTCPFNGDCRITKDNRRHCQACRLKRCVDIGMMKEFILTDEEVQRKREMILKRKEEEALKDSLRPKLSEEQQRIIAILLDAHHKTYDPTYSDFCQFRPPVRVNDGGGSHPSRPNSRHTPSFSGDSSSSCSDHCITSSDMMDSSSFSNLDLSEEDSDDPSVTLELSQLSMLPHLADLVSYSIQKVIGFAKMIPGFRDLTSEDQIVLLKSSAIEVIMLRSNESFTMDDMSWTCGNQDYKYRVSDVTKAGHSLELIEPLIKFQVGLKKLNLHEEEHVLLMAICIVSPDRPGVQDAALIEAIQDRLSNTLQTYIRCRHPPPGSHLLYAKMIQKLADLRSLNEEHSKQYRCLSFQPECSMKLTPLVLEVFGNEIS

The nature of experiment [10]: BSK_3C_SRB: Viability Assessment in the BioMAP Diversity Plus: 3C Assay (AID 2283023; active = hit-call score of the fitted dose curve at least 0.9, where 1 is the maximum; inactive = score below 0.9;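 also: fitted both ways against DMSO so a hit may be signal rise or drop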). The settings on record: primary human endothelial cells (HUVEC). In a few lines: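 Absorbance at 560 nm of sulforhodamine B-stained (0.1%) total protein served as a cytotoxicity readout in human umbilical vein endothelial cells, 24 h after chemical treatment. Signal was fitted bidirectionally relative to DMSO.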

Experiment [11] deals with Retinoic acid receptor alpha (Homo sapiens) (UniProt P10276). Kind of experiment: ATG_RARa_TRANS: Attagene TRANS-FACTORIAL HepG2 Assay for human Retinoic Acid Receptor alpha (RARa) (AID 2283005). In a few lines:
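Reporter transcripts, measured by RT-PCR with fluorescent labeling and capillary electrophoresis after 24 h dosing, reflect activity of an exogenous human RARa–GAL4 fusion in transiently transfected HepG2. Fitted for increase relative to DMSO.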

Experiment [12] concerns the target human Retinoid X Receptor beta (RXRb), RXRB (gene 6257) (UniProt P28702). Kind of experiment: ATG_RXRb_TRANS: Attagene TRANS-FACTORIAL HepG2 Assay for human Retinoid X Receptor beta (RXRb) (AID 2283013). In a few lines:
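Multiplexed TRANS reporter assay in HepG2; 24 h dosing; reporter mRNA by RT-PCR/CE fluorescence; gain-of-signal relative to DMSO.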

Experiment [13] deals with human RAR-related Orphan Receptor gamma (RORg), RORC (gene 6097) (UniProt P51449). Kind of experiment: ATG_RORg_TRANS: Attagene TRANS-FACTORIAL HepG2 Assay for human RAR-related Orphan Receptor gamma (RORg) (AID 2283011). In a few lines:
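First, HepG2 liver cells were transfected with GAL4-UAS-driven reporter constructs and the RORg-Gal4 fusion. Next, they were treated with chemical for 24 h. Finally, reporter mRNA was quantified by RT-PCR and capillary electrophoresis, with upward activity fitted against DMSO.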

Read-out in experiment [14]: Monocyte Chemoattractant Protein-1 (MCP1), CCL2 (gene 6347)
Kind of experiment: BSK_3C_MCP1: BioMAP Diversity Plus: 3C Assay for Monocyte Chemoattractant Protein-1 (MCP1) Biomarker Activity (AID 2283017; active = hit-call score of the fitted dose curve at least 0.9, where 1 is the maximum; inactive = score below 0.9). The settings on record: primary human endothelial cells (HUVEC); actives raise or lower the signal. In a few lines: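 ELISA read-out of MCP-1 from human umbilical vein endothelial cell cultures harvested 24 h post-dosing. Gain or loss of signal was fitted relative to DMSO.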

For experiment [15], the target named is human Retinoic Acid Receptor gamma (RARg), RARG (gene 5916) (UniProt P13631). Kind of experiment: ATG_RARg_TRANS: Attagene TRANS-FACTORIAL HepG2 Assay for human Retinoic Acid Receptor gamma (RARg) (AID 2283009). In a few lines:
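HepG2, RARg-GAL4 TRANS system, 24 h exposure; reporter mRNA by RT-PCR + CE fluorescence; increase over DMSO.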

The target of experiment [16] is human RAR-related Orphan Receptor beta (RORb), RORB (gene 6096) (UniProt Q92753). Kind of experiment: ATG_RORb_TRANS: Attagene TRANS-FACTORIAL HepG2 Assay for human RAR-related Orphan Receptor beta (RORb) (AID 2283010). In a few lines: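 In this TRANS-format test, human HepG2 cells express chimeric NR-Gal4 fusion proteins driving GAL4-UAS reporters. After 24 h dosing, reporter transcripts are measured by fluorescent RT-PCR/capillary electrophoresis, with DMSO as negative control.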
Chain of human RAR-related Orphan Receptor beta (RORb), RORB (gene 6096) (Q92753 whole entry, looked up, the tested form may be a part): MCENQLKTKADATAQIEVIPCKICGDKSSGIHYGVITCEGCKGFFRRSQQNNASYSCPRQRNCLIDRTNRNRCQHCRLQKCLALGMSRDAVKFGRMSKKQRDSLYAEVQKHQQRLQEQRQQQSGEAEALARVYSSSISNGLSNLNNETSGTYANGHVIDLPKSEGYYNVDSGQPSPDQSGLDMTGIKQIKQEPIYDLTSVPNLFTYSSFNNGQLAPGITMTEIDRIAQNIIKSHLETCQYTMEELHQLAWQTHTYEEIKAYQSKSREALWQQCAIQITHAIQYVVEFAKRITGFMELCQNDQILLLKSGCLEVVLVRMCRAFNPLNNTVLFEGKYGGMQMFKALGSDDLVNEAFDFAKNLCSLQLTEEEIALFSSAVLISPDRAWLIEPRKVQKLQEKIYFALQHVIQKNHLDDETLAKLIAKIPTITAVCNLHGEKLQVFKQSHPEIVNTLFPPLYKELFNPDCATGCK

Read-out in experiment [17]: Interleukin-8 (IL8), CXCL8 (gene 3576)
Kind of experiment: BSK_3C_IL8: BioMAP Diversity Plus: 3C Assay for Interleukin-8 (IL8) Biomarker Activity (AID 2283020; active = hit-call score of the fitted dose curve at least 0.9, where 1 is the maximum; inactive = score below 0.9). The note with it: primary human endothelial cells (HUVEC); actives raise or lower the signal. The procedure, abridged:
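Human vascular endothelial cells (umbilical vein) in the 3C system; IL-8 level detected by ELISA at 24 h post-dose, with DMSO as baseline.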

Read-out in experiment [18]: Monokine induced gamma interferon (MIG), CXCL9 (gene 4283)
Kind of experiment: BSK_3C_MIG: BioMAP Diversity Plus: 3C Assay for Monokine induced gamma interferon (MIG) Biomarker Activity (AID 2283021; active = hit-call score of the fitted dose curve at least 0.9, where 1 is the maximum; inactive = score below 0.9). The note with it: primary human endothelial cells (HUVEC); actives raise or lower the signal. In a few lines: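 After 24 h of treatment, human umbilical vein endothelial cultures (3C system) had their MIG biomarker level determined by ELISA, with DMSO serving as negative control.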

Experiment [19] addresses Retinoic acid receptor RXR-alpha (Homo sapiens) (UniProt P19793). In words: ATG_RXRa_TRANS: Attagene TRANS-FACTORIAL HepG2 Assay for human Retinoid X Receptor alpha (RXRa) (AID 2283012). The procedure, abridged: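 Cells (HepG2) carried transiently transfected GAL4-responsive reporter units. Following a 24 h chemical incubation, reporter mRNA induction was read via RT-PCR fragment analysis; DMSO served as negative control and baseline.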

Experiment [20] addresses human Retinoic Acid Receptor beta (RARb), RARB (gene 5915) (UniProt P10826). Kind of experiment: ATG_RARb_TRANS: Attagene TRANS-FACTORIAL HepG2 Assay for human Retinoic Acid Receptor beta (AID 2283004). The procedure, abridged:
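Transient transfection of HepG2 with multiple reporter units → chemical dosing, 24 h → total RNA isolation → RT with oligo(dT) → reporter-specific PCR, 6-FAM primer extension, HpaI digest → capillary electrophoresis. Positive direction vs DMSO control.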

Chain of E-selectin (Homo sapiens) (P16581 whole entry, looked up): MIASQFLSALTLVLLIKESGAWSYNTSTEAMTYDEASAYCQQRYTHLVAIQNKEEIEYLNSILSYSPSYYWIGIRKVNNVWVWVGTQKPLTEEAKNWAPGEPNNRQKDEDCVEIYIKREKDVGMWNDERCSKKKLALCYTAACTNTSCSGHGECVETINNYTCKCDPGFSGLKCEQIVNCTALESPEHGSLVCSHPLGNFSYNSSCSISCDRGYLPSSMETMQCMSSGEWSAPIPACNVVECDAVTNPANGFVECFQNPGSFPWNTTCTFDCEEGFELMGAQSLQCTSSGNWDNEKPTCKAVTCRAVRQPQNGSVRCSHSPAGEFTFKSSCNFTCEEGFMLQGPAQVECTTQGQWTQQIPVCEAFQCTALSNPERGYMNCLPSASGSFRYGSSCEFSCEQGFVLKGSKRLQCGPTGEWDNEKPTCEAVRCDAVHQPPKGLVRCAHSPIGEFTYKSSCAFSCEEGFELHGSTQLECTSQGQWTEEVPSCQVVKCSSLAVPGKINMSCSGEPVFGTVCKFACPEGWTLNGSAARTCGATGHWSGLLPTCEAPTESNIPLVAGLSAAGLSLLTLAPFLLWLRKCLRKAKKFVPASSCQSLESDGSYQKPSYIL
Chain of human Retinoid X Receptor beta (RXRb), RXRB (gene 6257) (P28702 whole entry, looked up): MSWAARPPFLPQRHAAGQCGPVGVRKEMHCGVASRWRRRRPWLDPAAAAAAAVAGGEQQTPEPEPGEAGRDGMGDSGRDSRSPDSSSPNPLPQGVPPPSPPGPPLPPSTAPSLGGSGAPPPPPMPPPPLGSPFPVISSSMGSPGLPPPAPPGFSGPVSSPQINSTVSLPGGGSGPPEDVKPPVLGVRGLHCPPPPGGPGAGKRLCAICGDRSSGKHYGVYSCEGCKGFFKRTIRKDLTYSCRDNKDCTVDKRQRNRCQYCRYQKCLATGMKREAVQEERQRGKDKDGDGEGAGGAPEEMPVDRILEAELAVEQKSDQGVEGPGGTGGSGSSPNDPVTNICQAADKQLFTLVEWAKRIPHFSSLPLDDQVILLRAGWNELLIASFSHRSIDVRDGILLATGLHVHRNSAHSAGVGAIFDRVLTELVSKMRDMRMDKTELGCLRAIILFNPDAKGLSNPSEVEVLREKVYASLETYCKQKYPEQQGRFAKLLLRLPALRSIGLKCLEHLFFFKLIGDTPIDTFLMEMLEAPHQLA
Chain of human Thyroid Receptor alpha (THRa1), THRA (gene 7067) (P10827 whole entry, looked up, the tested form may be a part): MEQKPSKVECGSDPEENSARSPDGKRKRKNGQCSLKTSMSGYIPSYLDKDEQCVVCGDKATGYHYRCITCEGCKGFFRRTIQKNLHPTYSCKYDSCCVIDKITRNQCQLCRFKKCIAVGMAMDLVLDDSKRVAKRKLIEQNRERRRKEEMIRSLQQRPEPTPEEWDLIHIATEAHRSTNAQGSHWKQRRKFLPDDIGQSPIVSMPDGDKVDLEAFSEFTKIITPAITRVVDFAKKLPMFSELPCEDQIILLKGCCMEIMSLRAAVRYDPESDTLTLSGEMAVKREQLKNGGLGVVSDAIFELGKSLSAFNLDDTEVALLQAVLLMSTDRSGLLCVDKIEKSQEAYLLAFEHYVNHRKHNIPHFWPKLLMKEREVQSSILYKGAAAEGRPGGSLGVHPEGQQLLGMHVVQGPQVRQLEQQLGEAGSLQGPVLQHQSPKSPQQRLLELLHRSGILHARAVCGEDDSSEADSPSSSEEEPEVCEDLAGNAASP
Chain of Retinoic acid receptor RXR-alpha (Homo sapiens) (P19793 whole entry, looked up, the tested form may be a part): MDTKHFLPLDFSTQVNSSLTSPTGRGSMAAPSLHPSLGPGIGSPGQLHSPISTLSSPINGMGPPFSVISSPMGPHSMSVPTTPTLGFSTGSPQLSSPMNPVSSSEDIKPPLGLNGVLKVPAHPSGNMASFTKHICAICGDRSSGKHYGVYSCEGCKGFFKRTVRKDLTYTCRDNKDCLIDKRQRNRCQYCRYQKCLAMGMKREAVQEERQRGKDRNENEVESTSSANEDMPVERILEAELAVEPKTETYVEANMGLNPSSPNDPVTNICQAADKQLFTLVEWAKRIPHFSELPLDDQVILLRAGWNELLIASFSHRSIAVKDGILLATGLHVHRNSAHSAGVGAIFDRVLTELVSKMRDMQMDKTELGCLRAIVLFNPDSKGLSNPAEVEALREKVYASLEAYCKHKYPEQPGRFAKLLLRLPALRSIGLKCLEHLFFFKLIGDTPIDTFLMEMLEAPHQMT
Chain of Peroxisome proliferator-activated receptor gamma (Homo sapiens) (P37231 whole entry, looked up, the tested form may be a part): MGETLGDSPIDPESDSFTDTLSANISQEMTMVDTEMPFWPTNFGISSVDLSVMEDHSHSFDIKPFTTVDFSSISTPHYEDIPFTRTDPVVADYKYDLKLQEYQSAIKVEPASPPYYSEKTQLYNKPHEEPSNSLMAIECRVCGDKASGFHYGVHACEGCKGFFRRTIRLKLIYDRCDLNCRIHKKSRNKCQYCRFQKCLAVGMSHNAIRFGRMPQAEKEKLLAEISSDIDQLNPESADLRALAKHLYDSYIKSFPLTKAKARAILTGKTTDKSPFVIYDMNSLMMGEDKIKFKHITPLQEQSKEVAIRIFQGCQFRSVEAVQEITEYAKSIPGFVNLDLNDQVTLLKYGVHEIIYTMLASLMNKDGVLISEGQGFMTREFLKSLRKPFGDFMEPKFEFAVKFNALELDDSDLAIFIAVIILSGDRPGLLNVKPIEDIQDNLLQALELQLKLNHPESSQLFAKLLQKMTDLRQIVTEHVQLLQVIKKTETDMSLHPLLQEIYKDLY
Chain of human Retinoic Acid Receptor gamma (RARg), RARG (gene 5916) (P13631 whole entry, looked up, the tested form may be a part): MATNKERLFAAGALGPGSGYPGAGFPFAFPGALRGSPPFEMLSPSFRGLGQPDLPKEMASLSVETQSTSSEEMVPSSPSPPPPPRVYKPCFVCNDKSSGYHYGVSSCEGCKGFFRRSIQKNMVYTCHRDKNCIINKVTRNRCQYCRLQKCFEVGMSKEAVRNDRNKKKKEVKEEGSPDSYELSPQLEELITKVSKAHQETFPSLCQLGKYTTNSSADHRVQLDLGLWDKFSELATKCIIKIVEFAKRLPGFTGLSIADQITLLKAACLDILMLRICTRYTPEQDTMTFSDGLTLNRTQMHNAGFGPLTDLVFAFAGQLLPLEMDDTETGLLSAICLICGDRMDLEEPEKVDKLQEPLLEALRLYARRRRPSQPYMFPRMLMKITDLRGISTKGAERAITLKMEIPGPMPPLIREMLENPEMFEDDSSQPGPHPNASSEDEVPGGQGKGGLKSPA
Chain of Retinoic acid receptor alpha (Homo sapiens) (P10276 whole entry, looked up, the tested form may be a part): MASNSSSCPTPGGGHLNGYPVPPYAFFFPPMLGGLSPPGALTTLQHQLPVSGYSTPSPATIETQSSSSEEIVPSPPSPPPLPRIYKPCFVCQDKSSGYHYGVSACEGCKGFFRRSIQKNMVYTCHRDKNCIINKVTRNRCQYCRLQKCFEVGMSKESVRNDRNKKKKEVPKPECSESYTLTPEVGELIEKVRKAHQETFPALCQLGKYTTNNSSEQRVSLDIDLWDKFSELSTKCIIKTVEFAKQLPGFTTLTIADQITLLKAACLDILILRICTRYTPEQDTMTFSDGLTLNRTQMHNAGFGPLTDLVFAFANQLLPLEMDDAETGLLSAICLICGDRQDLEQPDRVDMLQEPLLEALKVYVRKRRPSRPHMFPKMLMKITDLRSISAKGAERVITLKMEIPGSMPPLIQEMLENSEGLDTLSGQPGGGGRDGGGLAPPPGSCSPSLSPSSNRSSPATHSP

On to `C(=NC1CCCCC1)=NC1CCCCC1`, for which the half-maximal activity concentration (AC50) (usually the midpoint of the concentration-response curve, whichever way the signal moves) in [1] is 28.6 µM (active); in [5] it was 20 µM (active); in [6], 20 µM (active); in experiment [7], 3.82 µM (active); in experiment [8] it was 10.2 µM (active); in experiment [10], 8.96 µM (active). Further, the call in [2], in [3], in [4] and in [9] was inactive.

`ClC1=C(Cl)[C@]2(Cl)[C@@H]3[C@@H](Cl)[C@@H](Cl)C[C@@H]3[C@@]1(Cl)C2(Cl)Cl`: the result in experiment [11], in experiment [2] and in experiment [12] was inactive.

As to `C=CC(=O)OCCCCCC(C)C`, the outcome in [1], in [2], in experiment [3], in experiment [13], in experiment [12] and in experiment [5] was inactive. In addition, the result in [6], in experiment [14], in experiment [7], in experiment [8], in experiment [9] and in experiment [10] was inactive.

With `CCOP(=S)(OCC)SCCS(=O)(=O)CC`, the outcome in experiment [1], in [2], in experiment [5], in experiment [6], in experiment [14] and in [7] was inactive. Besides, the result in [8], in [9] and in experiment [10] was inactive. Besides, the half-maximal activity concentration (AC50) in experiment [3] was 7.88 µM (active).

As for `CCOP(=O)(CN(CCO)CCO)OCC`, the call in experiment [11], in [2], in experiment [15], in [16], in experiment [12] and in experiment [4] was inactive. The result in [9] was inactive.

For `CCCCCCCCC(=O)NCc1ccc(O)c(OC)c1`, the AC50 in [1] was 13.6 µM (active); in experiment [2], 27.3 µM (active); in experiment [7] it was 3.97 µM (active); in experiment [8], 20 µM (active). For the same compound, the outcome in experiment [3], in [15], in [5], in experiment [6], in [14] and in experiment [17] was inactive. The result in [18], in [9] and in [10] was inactive.

Regarding `CC(=O)[O][Hg][c]1ccccc1`, the outcome in [11], in experiment [2] and in experiment [3] was inactive. The half-maximal activity concentration (AC50) in experiment [1] is 1.18 µM (active); in experiment [12] it was 14.8 µM (active); in [5], 3.04 µM (active); in experiment [6], 2.57 µM (active); in [14], 964 nM (active); in experiment [7], 1.03 µM (active). Also, the half-maximal activity concentration (AC50) in experiment [8] is 0.317 µM (active); in experiment [10] it was 0.146 µM (active).

As to `CCCCCCCCCl`, the result in experiment [11], in experiment [3], in [15], in experiment [16], in [19] and in experiment [12] was inactive.

As to `COc1cccc(C=O)c1`, the compound was classed as inactive in experiment [20], in experiment [3], in experiment [16] and in [9].

As for `CCC(=O)C(CC(C)N(C)C)(c1ccccc1)c1ccccc1` (configuration not stated), the outcome in experiment [1], in experiment [3], in experiment [15], in experiment [19], in experiment [12] and in experiment [5] was inactive. In addition, the outcome in experiment [6], in experiment [14], in [7], in experiment [8] and in [10] was inactive.

As for `Oc1ccc(-c2ccccc2)cc1`, the result in experiment [1], in experiment [2], in experiment [3], in experiment [15], in experiment [19] and in experiment [12] was inactive. Besides, the compound was classed as inactive in experiment [4], in experiment [5], in experiment [6], in experiment [14], in experiment [7] and in experiment [8]. For the same compound, the outcome in experiment [17], in [18], in experiment [9] and in experiment [10] was inactive.

For `Nc1ccc(N=Nc2ccc(-c3ccc(N=Nc4c(S(=O)(=O)O)cc5cc(S(=O)(=O)O)c(N=Nc6ccccc6)c(O)c5c4N)cc3)cc2)c(N)c1`, the compound was classed as inactive in experiment [11], in [3], in experiment [12] and in [9].
